Assay results reported in PubChem BioAssay (NCI).
Compounds without any hit were thinned out: in the full panel of roughly 79,000, 15% have a hit. Unmarked numbers belong to inactive results. The source made the active and inactive calls. Cut-off read from the data, not from the text of the source: active = growth inhibition above about 70%; inactive = the rest.

Key:
[1] = NCI Yeast Anticancer Drug Screen. Data for the rad50 strain (AID 155);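 note: 0% = growth of vehicle-only cultures of the same strain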; details: S. cerevisiae rad50 strain growth inhibition; at 50.0 µM; stronger effect = higher value
Procedure, shortened: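 Compounds were tested on a yeast strain with an engineered DNA damage repair alteration; the reported value is growth inhibition normalised to vehicle treatment.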

[2] = NCI Yeast Anticancer Drug Screen. Data for the mec2-1 strain (AID 157); details: S. cerevisiae mec2-1 strain, at 50.0 µM, stronger effect = higher value
Procedure, shortened: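 Yeast mec2-1 mutant treated with compound. Readout: growth inhibition vs vehicle controls.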

[3] = NCI Yeast Anticancer Drug Screen. Data for the sgs1 mgt1 strain (AID 161);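 note: 0% = growth of cultures given vehicle only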; details: S. cerevisiae sgs1 mgt1 strain, at 50.0 µM, stronger effect = higher value
Procedure, shortened: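 Genetically altered yeast, compound exposure, growth inhibition relative to vehicle.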

[4] = NCI Yeast Anticancer Drug Screen. Data for the cln2 rad14 strain (AID 165);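 note: 0% = growth equal to vehicle treated cultures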; details: S. cerevisiae cln2 rad14 strain, at 50.0 µM, stronger effect = higher value
Procedure, shortened: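 cln2 rad14 yeast strain; compound exposure; growth inhibition read vs vehicle controls.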

[5] = NCI Yeast Anticancer Drug Screen. Data for the bub3 strain (AID 167); details: S. cerevisiae bub3 mutant strain, at 50.0 µM, stronger effect = higher value
Procedure, shortened: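 Growth of a checkpoint-deficient yeast mutant is measured after compound exposure. Values represent inhibition relative to vehicle.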

[6] = NCI Yeast Anticancer Drug Screen. Data for the mlh1 rad18 strain (AID 175); details: S. cerevisiae mlh1 rad18 strain growth inhibition; at 50.0 µM; stronger effect = higher value
Procedure, shortened: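 Yeast w/ defined DNA-repair lesions; compound exposure; growth vs vehicle controls → % inhibition.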

| SMILES | growth inhibition [1] | growth inhibition [2] | growth inhibition [3] | growth inhibition [4] [%] | growth inhibition [5] | growth inhibition [6] |
| --- | --- | --- | --- | --- | --- | --- |
| Cc1ccc(Cc2cc(=O)[nH]c(=S)[nH]2)cc1 | -1.05% | 4.05% | -6.15% | -26.9 | -11.6% | -3.35% |
| O=C1C(c2ccccc2)=C(c2ccccc2)c2ccc(Cl)cc21 | 13.7% | 15.6% | 8.85% | 7.75 | 0.45% | 6.45% |
| COc1ccc(C(C#N)N(C)C)cc1OC (stereo unspecified) | -16.9% | -13.6% | 8% | -15.1 | 0.75% | 5.15% |
| CCCCCCCCCCCCCCCCCC(=O)NC(=O)Nc1ccc(C)cc1 | -3.9% | 17.6% | -10.1% | -17 | -9.65% | 11.2% |
| CCC(C)(O)C(C)(O)CC (stereo unspecified) | -6.55% | -13.8% | 15.4% | 17.6 | -13.8% | -8.8% |
| CCCCn1cc(C(=O)O)c(=O)c2c3sccc3ccc21 | -24.1% | -35.8% | -8.95% | -5.15 | -9.5% | -26.1% |
| C=CC(C)(C)c1c(OC(C)=O)cc2oc3c(OC(C)=O)c(OC(C)=O)cc(CC=C(C)C)c3c(=O)c2c1O | 34% | 12.3% | 11.2% | 7.35 | -5.85% | -0.55% |
| O=C1NCCN(CCc2ccccc2)C1c1ccccc1 (stereo unspecified) | -9.6% | 0.95% | -8.85% | -31.9 | 15% | -6.05% |
| COc1cc([N+](=O)[O-])ccc1P(=O)(O)O | 2% | -5.65% | -1.4% | -4.35 | -9.95% | 14.1% |
| C[N+](C)(C)c1ccc2c(c1)CCC/C2=N\N | 12.8% | 9% | 11.6% | -9.2 | 13.5% | 4.3% |
| N#CC(C#N)=C/C=C/C=C/c1c(Cl)cccc1Cl | -6% | 1.8% | 0.95% | -3.25 | -6.8% | -14.4% |
| COC(=O)CSc1[nH]c2nc(C)nc(Nc3ccccc3)c2c1C#N | -13.8% | -19.2% | -9.85% | -6.75 | -27.8% | 16.1% |
| Cc1ccsc1C(=O)C(CC(=O)c1cccs1)c1ccsc1 (stereo unspecified) | -5.45% | -8.45% | -0.9% | 17.3 | 25.4% | 16.4% |
| COC(=O)C(Cc1cc(OC)c(OC)c(OC)c1)(NC(=O)c1ccccc1)P(=O)(OC)OC (stereo unspecified) | -14.2% | -1.75% | -38.4% | -51.6 | 1.05% | -9.7% |
| O=[N+]([O-])c1ccc(Cl)c(C(F)(F)F)c1 | -0.8% | 5.2% | 4% | -2.75 | 1.2% | -15.7% |
| Cc1cc(S(=O)(=O)Nc2nc3ccccc3[nH]2)c(S)cc1Cl | 19.9% | 13.2% | 23.9% | 23.4 | 5.55% | 40.6% |
| CC(=O)Nn1cnc(C(=N)C#N)c1N | -27.1% | -6.15% | -6.15% | 11.8 | -0.75% | -2.95% |
| O=C(O)[C@@H]1CCC(=O)N1C(c1ccc2c(c1)OCO2)c1ccc2c(c1)OCO2 | -52.2% | -18.1% | -31.1% | 4.35 | -15.1% | -24.4% |
| CC#Cc1c(O)c2c(c(O)c1C#CC)C(=O)c1ccccc1C2=O | -1.3% | -30% | -25.4% | -8.95 | -3% | -29.8% |
| C=C(C)C(=O)OCCN(CC)CC | 33.9% | -4.15% | 17.7% | 23.6 | 11.4% | 23.5% |
| CCOC(=O)Oc1cc2c(ccn2C)c2c1c1ccccc1n2C(=O)OCC | 2.25% | -1.8% | -26.6% | 8.9 | 13.6% | 0.4% |

| SMILES | growth inhibition [1] | growth inhibition [2] | growth inhibition [3] | growth inhibition [4] [%] | growth inhibition [5] | growth inhibition [6] |
| --- | --- | --- | --- | --- | --- | --- |
| CCCCN(CC)CCNc1cc(C)nc(/N=C(\N)Nc2ccc(Cl)c(Cl)c2)n1 | 95.8% (active) | 85% (active) | 96.3% (active) | 29.1 | 76.5% (active) | 92.5% (active) |
| CC(=O)OCCc1ccccc1C#N | 7.35% | 9.05% | 9.3% | -11.1 | -4.25% | 11.9% |
| COc1cc(/C=C/c2ccc([N+](=O)[O-])cc2[N+](=O)[O-])ccc1O | 24.3% | 8.5% | 28.6% | 19.1 | 9.25% | 25.9% |
| CCOC(=O)c1ccc(OCC)cc1O | 2.25% | -8% | 0.6% | -17.6 | -30.4% | -15.8% |
| COCCN(CCOC)C1C2=C(CCCC2)OS(=O)(=O)C1c1ccccc1 (stereo unspecified) | 26.9% | -4.75% | 6.45% | 12.9 | 3.2% | 0.05% |
| O=c1c2c(c(=O)c(=O)c1=O)Nc1ccccc1N2 | 22.2% | -6.15% | 11.6% | 34.7 | 10.2% | 15.7% |
| CC(C)NC(=O)OCc1c(COC(=O)NC(C)C)c(-c2ccc(Cl)c(Cl)c2)n2c1C[C@@H](O)C2 | 17.3% | 20% | 21.5% | 38.4 | 11.5% | -44.4% |
| O=[N+]([O-])c1ccc(C[Se]c2ncnc3c2ncn3C2OC(CO)C(O)C2O)cc1 (stereo unspecified) | -15.1% | -7% | 13.6% | -32.2 | 0.6% | -8.35% |
| CCOC(=O)N(c1ccccc1)c1ccccc1 | -11.3% | -18.8% | 18.7% | 5.65 | 5% | 15.2% |
| Nc1nc(SCCc2ccccc2)c2[nH]cnc2n1 | -2.35% | -4.35% | -42.6% | -16.6 | -20.4% | 7% |
| CCOC(=O)C(C#N)C(=O)c1ccccc1-c1ccccc1[N+](=O)[O-] (stereo unspecified) | 7.9% | 1.1% | 3.35% | -9.4 | -13.2% | 5% |
| CN=S(=O)(OCCCCOS(=O)(=NC)c1ccc(C)cc1)c1ccc(C)cc1 (stereo unspecified) | 10.6% | -14.4% | -26.4% | -22.8 | -23.4% | -71.5% |
| CC12CCC(C(S(=O)(=O)O)C1=O)C2(C)C (stereo unspecified) (tested in a mixture with another compound) | -1.2% | -15.1% | -6.7% | -5.7 | -0.6% | 0.55% |
| O=C1CC(c2ccccc2)NCN1 (stereo unspecified) | 3.95% | 1% | 7.1% | 2.2 | -2.4% | 8.3% |
| NC(=O)c1cccc2c1OCO2 | -8.75% | 9.7% | -7.35% | -10.6 | -0.6% | -5.25% |
| COc1c(O)c2c(=O)cc3c4c5c(cc(=O)c6c(O)c(OC)c(CC(C)O)c(c(c1CC(C)O)c24)c65)OCO3 (stereo unspecified) | 74.5% (active) | 97.8% (active) | 76.3% (active) | 37.5 | 5.55% | 70.5% (active) |
| Cc1c(C(=O)C/C(=N\O)C(=O)Nc2cc(Cl)c(Cl)cc2Cl)[n+](=O)c2ccccc2n1[O-] | 21.8% | 14.3% | 22.1% | 14.7 | 21.4% | 32.4% |
| CC1CC(=O)C(CCC#N)=C(O)C1 (stereo unspecified) | 4.85% | -14.2% | -8.15% | -9.9 | 5.55% | 4.95% |
| COc1ccc2ccccc2c1C1/C(=N/O)CCc2ccccc21 (stereo unspecified) | 30.4% | 15.2% | 12.2% | -37.3 | 10.6% | 14.7% |
| O=C(CCSCCC(=O)N/N=C/c1ccccc1F)N/N=C\c1ccccc1F | 22.6% | 10.7% | 38.1% | 27.4 | 24.4% | 21.8% |
